The source of these data is PubChem BioAssay AID1745847 (National Center for Advancing Translational Sciences (NCATS), 2022).

About 670 (32%) of roughly 2,100 compounds were called active. Inconclusive results (about 50%) are left out. Calls come from the whole dose curve; as a rule, active = well fitted inhibition curve with a large enough effect; inconclusive = small, poorly fitted or top-dose-only effect; inactive = no such curve, though single readings can be large or run the other way. Some of the results follow.
% is set by controls: 0 for no effect and ±100 for the full control effect; potency is the fitted concentration of half-maximal effect.

The nature of this assay: CMV-Luciferase Counterscreen for Inhibitors of ATXN expression. Note: nearly all actives have a fitted effect of over 55% in size. As to conditions: HEK-293 CMV-luciferase reporter, luminescence, 24 h; series mostly up to 57.5 µM; activity change, negative = inhibition: at the top concentration.
On to `CSc1sc(-c2nnc(SCC(=O)Nc3ccc(Cl)cc3)n2C)c2c1C=CCC2`, for which the activity change, negative = inhibition was -19.8% [at 11.4 µM] (inactive).

Take `CN1CCC(N(C)C(=O)c2ccc(Cl)c(S(=O)(=O)N3CCc4ccccc43)c2)CC1`: the “activity change, negative = inhibition” value is -24.7% (inactive).

Consider `C=CCOC(=O)C1=C[C@@H](c2ccc3c(c2)OCO3)C[C@@H](OCCCCO)O1`, for which the “activity change, negative = inhibition” value was 5.8% (inactive).

On to `COc1ccccc1-c1cc2nc(-c3ccccc3)cc(N3CCN(C(=O)c4ccoc4)CC3)n2n1`, for which the Potency was 7.94 µM (active).

Take `Cc1ccccc1N=Nc1ccc(O)c2ncccc12`: the Potency is 1.41 µM (active).

Take `CCCCOc1ccc(C(=O)NNC(=S)NC(=O)CC)cc1`: the Potency was 2.51 µM (active).

With `COc1ccc(/C(C)=N/NC(=O)c2cccc(S(=O)(=O)N3CCCC3)c2)c(O)c1`, the Potency is 3.98 µM (active).

On to `O=C(O)CSc1cc(NS(=O)(=O)c2cccc([N+](=O)[O-])c2)c2ccccc2c1O`, for which the Potency was 3.55 µM (active).

Regarding `COc1ccc(OC)c(C(=O)/C=C/c2ccccc2C(F)(F)F)c1`, the activity change, negative = inhibition is -8.72% [at 11.4 µM] (inactive).

As to `Cc1ccc2c(Cl)cc(Cl)c(O)c2n1`, the Potency is 8.91 µM (active).

On to `CC(C)CCNC(=O)COc1cccc2c1OC(C)(C)C2`, for which the “activity change, negative = inhibition” value was -14.5% (inactive).

On to `COc1ccc(C(=O)N2CCN(c3nc(C4CC4)nc4sc(C)c(C)c34)CC2)cc1`, for which the Potency was 17.8 µM (active).

With `COc1cc2c3nnc(-c4ccc(F)cc4)c-3cn(Cc3ccc(F)cc3)c2cc1OC`, the activity change, negative = inhibition was -11.8% [at 11.4 µM] (inactive).

Consider `COc1ccc(-c2cc(C3CCN(c4ccc(C(C)=O)cc4[N+](=O)[O-])CC3)[nH]n2)cc1`, for which the Potency is 11.2 µM (active).

With `COc1ccccc1-c1ccc2c(c1)C(C)(Cc1cccc(F)c1)C(=O)N2` (stereo unspecified), the Potency was 28.2 µM (active).

As to `CC(=O)c1cccc(-c2csc3ncnc(Sc4nnnn4C)c23)c1`, the Potency is 8.91 µM (active).

Turning to `CCCCn1c(SCC(=O)Nc2cc(NC(=O)c3ccco3)ccc2C)nc2ccccc2c1=O`, the “activity change, negative = inhibition” value was -9.45% (inactive).

For `NNc1ncnc2scc(-c3ccc(Cl)cc3)c12`, the Potency is 25.1 µM (active).

As for `Cc1cc[n+](C(C)C(=O)c2ccc(-c3ccccc3)cc2)cc1` (stereo unspecified), the Potency is 10 µM (active).

Consider `COC(=O)N/N=C/c1cn(CC(C)COc2ccccc2)c2ccccc12` (stereo unspecified), for which the Potency is 17.8 µM (active).

Turning to `COc1ccc(CNc2ncnc3c2[nH]c2ccccc23)cc1`, the Potency is 2.82 µM (active).

Take `CC1CCCN(c2ncnc3c2cnn3-c2ccc(Cl)cc2)C1` (stereo unspecified): the Potency was 22.4 µM (active).

Regarding `Cc1cc(N/N=C/c2ccccc2[N+](=O)[O-])nc(-n2nc(C)cc2C)n1`, the Potency is 7.08 µM (active).

With `CCn1c(C)cc(C(=O)COC(=O)c2ccccc2[N+](=O)[O-])c1C`, the Potency is 22.4 µM (active).

In the case of `CCNc1ccc(Br)cc(C(=O)/C=C/c2ccccc2Cl)c1=O`, the activity change, negative = inhibition was -8.42% [at 11.4 µM] (inactive).

With `O=C(Nc1c(Cl)cccc1Cl)Oc1cccc2cccnc12`, the Potency was 10 µM (active).

Regarding `O=C(N/N=C/c1ccc(O)cc1O)c1ccc(CN2C(=O)c3cccc4cccc2c34)cc1`, the Potency is 1.78 µM (active).

Regarding `CCN1CCS/C1=C\C=C\C1=[N+](CC)CCS1`, the Potency was 3.98 µM (active).

Consider `COc1ccc(/C=N/NC(=O)c2nc(-c3ccccc3)n(-c3ccccc3)n2)c(O)c1`, for which the Potency was 8.91 µM (active).

On to `CCC(=O)NC(c1cc(Cl)c2cccnc2c1O)C(C)C` (stereo unspecified), for which the Potency was 3.98 µM (active).

As for `CCC(=O)NC(c1ccc(Cl)cc1Cl)c1ccc2cccnc2c1O` (stereo unspecified), the Potency was 2.24 µM (active).

On to `O=C(NCCc1csc(-c2cccnc2)n1)c1cccc(Cl)c1`, for which the “activity change, negative = inhibition” value is -26.6% (inactive).

Regarding `CC1CC(C)C[N+](=C2C=C(N3CCCC3)CC(C)(C)C2)C1` (stereo unspecified), the Potency is 0.794 µM (active).

On to `CC1CCCN(S(=O)(=O)c2ccc(C(=O)Nc3nnc(-c4ccccc4Cl)o3)cc2)C1` (stereo unspecified), for which the Potency was 1.26 µM (active).

For `N=c1n(CCCOc2ccccc2Cl)c2ccccc2n1CC(N)=O`, the “activity change, negative = inhibition” value was 2.57% (inactive).

`NC(Cc1ccc(F)cc1)c1csc(Nc2cc(NCc3ccco3)ncn2)n1` (stereo unspecified): the activity change, negative = inhibition was 0.881% [at 11.4 µM] (inactive).

`O=c1c(O)c(-c2ccccc2)oc2ccccc12`: the activity change, negative = inhibition was -28.6% [at 11.4 µM] (inactive).

Take `Cc1cccc(OCCSc2nc3ncnc(N)c3[nH]2)c1`: the “activity change, negative = inhibition” value is -5.15% (inactive).

Regarding `CCCOCc1ccc(O)c2ncccc12`, the Potency is 20 µM (active).

As to `O=C(N/N=C/c1cc([N+](=O)[O-])ccc1O)c1cccc(N2CCCC2=O)c1`, the Potency was 7.94 µM (active).

Take `COc1ccc(-c2noc(CCCC(=O)NC3CCCC3)n2)cc1`: the Potency is 7.94 µM (active).

Regarding `COc1ccc(N2CCN(C(=O)c3cc4c(C)nc5ccccc5c4o3)CC2)cc1`, the Potency was 22.4 µM (active).

As to `CN(C)CCNc1cccc2sc3ccc(O)cc3c(=O)c12`, the Potency was 14.1 µM (active).

`C=CCc1cccc(/C=N/NC(=O)CNc2ccccc2)c1O`: the Potency was 2 µM (active).

In the case of `Cc1ccc(C(=O)CN2C(=O)c3ccccc3S2(=O)=O)cc1`, the Potency is 0.398 µM (active).

With `Nc1c2ccccc2nc2ccccc12`, the Potency was 4.47 µM (active).

Turning to `O=C(CN1CCOCC1)N/N=C/c1c(O)ccc2ccccc12`, the Potency is 8.91 µM (active).

For the compound `Cc1ccc(C(=O)N/N=C/c2nc3ccccc3n2C)cc1`, the “activity change, negative = inhibition” value is -21.7% (inactive).

For the compound `NC(Cc1ccc(C(F)(F)F)cc1)c1csc(Nc2nccc(C(F)(F)F)n2)n1` (stereo unspecified), the activity change, negative = inhibition is -10.1% [at 11.4 µM] (inactive).

As for `COc1ccc(CC2C(=O)NC(C)C(=O)N(C)C3Cc4ccc(cc4)Oc4cc(ccc4O)CC(C(=O)NC(C)C(=O)NC(C)C(=O)N2C)N(C)C3=O)cc1` (stereo unspecified), the Potency was 0.891 µM (active).

With `NC(=O)CC(NC(=O)Cc1ccc(Br)cc1)c1ccc(NC2CCCC2)c([N+](=O)[O-])c1` (stereo unspecified), the Potency was 3.16 µM (active).

In the case of `COc1cc(OC)cc(-c2cc3nc(C)c(CCC(=O)O)c(C)n3n2)c1`, the Potency was 1 µM (active).

As to `NC(c1ccccc1)c1csc(NC(=O)Nc2ccccc2Oc2ccccc2)n1` (stereo unspecified), the activity change, negative = inhibition is -22.9% [at 11.4 µM] (inactive).

Consider `Cc1cc(C)c2nc(NNC(=O)c3cc(-c4cccs4)nc4ccccc34)sc2c1`, for which the Potency was 2.82 µM (active).

Take `COc1cc2c3nnc(-c4ccc(F)cc4)c-3cn(Cc3ccc(C)cc3)c2cc1OC`: the “activity change, negative = inhibition” value is 16.9% (inactive).

On to `COc1ccc(-c2csc3ncnc(Sc4nnnn4C)c23)cc1`, for which the Potency is 3.98 µM (active).
